The values that follow come from PubChem BioAssay.

A word on the inhibition: it is the change of the read-out against control, counted positive when it falls.

Assay [1] in a line: inhibitors of TNFa-induced NFkB p65 translocation, primary screen, imaging, HUVEC, MLSMR starter and 10KST1 sets (AID 438;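 active = inhibition above 20% together with a positive visual image hit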;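 note: compound added about 3h40 before a 20 min TNFalpha stimulation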;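 for inhibition: signal is the nuclear over cytoplasmic p65 intensity ratio per well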). The conditions noted are these: HUVEC TNFa-induced p65 nuclear translocation; cell count: measured here: nuclei count (cytotoxicity indicator), at 2.08 µM; inhibition: at 2 µM, stronger effect = higher value, 0% TNFa-plus-vehicle, 100% no-TNFa wells.
Assay [2] is described as follows: inhibitors of mutant huntingtin aggregation, primary screen, imaging, exon1htt(103Q)mCFP cells, high-content imaging (AID 483;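 active = visual image review flags a hit and inhibition of aggregation exceeds 20%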;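 note: compound exposure lasted 3 days before fixation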;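 for nuclei count: percent of the per-plate median nuclei count of sample wells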). The following applies: exon1htt(103Q)mCFP cell line, aggregate imaging, at 2 µM; inhibition of aggregation: stronger effect = higher value; nuclei count: measured here: cell count, toxicity.
The nature of assay [3]: inhibitors of E-selectin induction by TNFa, primary screen, imaging, HUVEC, immunofluorescence, MLSMR starter and 10KST1 sets (AID 487;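 active = visually confirmed hit in the image check and inhibition above 20%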;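 for inhibition: signal is fraction of cell area covered by stained E-selectin grains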;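 for nuclei count: 100% = median nuclei count of all wells on the same plate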). The following applies: HUVEC TNFalpha-induced E-selectin immunofluorescence imaging, at 2 µM; inhibition: stronger effect = higher value; nuclei count: measured here: cell number, toxicity.
Assay [4] is described as follows: DUSP6 inhibitors restoring Erk phosphorylation by chemical complementation, primary imaging in DUSP6-transfected HeLa (AID 609;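 active = compounds giving at least 50% inhibition in the cell-based MKP-3 phosphatase rescue imaging test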;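 for inhibition: phospho-Erk level distribution per well compared with pooled transfected vehicle control wells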). The following applies: HeLa MKP-3 transfected, phospho-Erk imaging KS statistic, at 10 µM, cells stimulated with TPA for 15 min.
The target in assay [5] is Dual specificity protein phosphatase 6 (Homo sapiens) (UniProt Q16828). The description is as above. The conditions noted are these: HeLa MKP-3 transfected, phospho-Erk imaging KS statistic; at 10 µM; stronger effect = higher value; cells stimulated with TPA for 15 min.
Sequence of Dual specificity protein phosphatase 6 (Homo sapiens) (Q16828 whole entry, looked up): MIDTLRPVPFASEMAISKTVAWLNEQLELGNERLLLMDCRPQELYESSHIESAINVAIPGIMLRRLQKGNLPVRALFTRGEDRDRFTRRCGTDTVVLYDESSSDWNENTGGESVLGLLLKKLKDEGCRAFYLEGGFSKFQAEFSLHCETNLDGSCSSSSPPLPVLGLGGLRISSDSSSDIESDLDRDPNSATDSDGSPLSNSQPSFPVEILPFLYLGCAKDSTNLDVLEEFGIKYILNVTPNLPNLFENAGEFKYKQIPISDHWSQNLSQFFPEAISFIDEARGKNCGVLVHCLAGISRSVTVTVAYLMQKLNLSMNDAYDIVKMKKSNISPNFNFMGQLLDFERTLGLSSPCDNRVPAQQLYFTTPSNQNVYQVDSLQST
Assay [6] has as its target Voltage-gated potassium channel subunit beta-2 (Rattus norvegicus) (UniProt P62483). Kind of assay: KvBeta enzyme negative modulators, primary screen, biochemical, NADPH fluorescence (AID 622;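 active = fluorescence slope higher than the sample average by over 3 SD, cut at about -0.22 in these data, passing the limit was not always enough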;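 note: slope of raw intensity against log time taken from 70 to 1610 s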). The conditions noted are these: recombinant KvBeta, 4-cyanobenzaldehyde reduction, at 10 µM, stronger effect = higher value.
For assay [7] the target is unchanged. Nature of the assay: KvBeta positive modulators, primary screen, biochemical, NADPH fluorescence (AID 623;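 active = NADPH fluorescence slope more negative than the mean of all samples by about 3 SD, 99.7% confidence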;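 note: fluorescence intensity change per second fitted from 20 to 320 s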). The conditions noted are these: Recombinant KvBeta, NADPH fluorescence decrease slope, 10 min; at 10 µM; stronger effect = lower value.
The target of assay [8] is Alpha-2C adrenergic receptor (Homo sapiens) (UniProt P18825). Nature of the assay: modulators of alpha2C/GIRK thallium flux, primary screen, cell-based, HEK293 alpha2C/GIRK1/2 (AID 624;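 active = fluorescence slope after compound addition differing from the mean of all screened samples at 99.7% confidence, in either direction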;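 note: slope of fluorescence ratio to pre-addition baseline per second over 15 to 24 s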). The conditions noted are these: thallium flux BTC fluorescence, at 10 µM, actives lie on both sides.
Sequence of Alpha-2C adrenergic receptor (Homo sapiens) (P18825 whole entry, looked up): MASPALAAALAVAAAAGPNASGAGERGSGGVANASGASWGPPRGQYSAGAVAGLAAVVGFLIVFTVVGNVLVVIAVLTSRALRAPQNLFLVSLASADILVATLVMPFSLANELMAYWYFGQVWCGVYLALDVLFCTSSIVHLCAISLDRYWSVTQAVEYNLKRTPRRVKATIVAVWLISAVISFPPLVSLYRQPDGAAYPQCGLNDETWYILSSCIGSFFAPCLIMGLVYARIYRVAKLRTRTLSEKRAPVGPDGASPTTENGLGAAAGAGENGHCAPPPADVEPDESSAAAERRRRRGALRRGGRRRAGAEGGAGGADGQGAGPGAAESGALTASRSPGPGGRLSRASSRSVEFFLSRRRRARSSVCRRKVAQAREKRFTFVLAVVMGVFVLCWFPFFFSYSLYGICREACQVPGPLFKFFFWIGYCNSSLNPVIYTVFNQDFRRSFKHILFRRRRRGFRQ
Assay [9] in a line: inhibitors of larval lipid processing in zebrafish, primary screen, whole organism, PED6 fluorescence, gall bladder and intestine (AID 686;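 active = a full or partial loss of lipid-probe fluorescence in the fish gall bladder, intestine or both, judged by eye; inactive = no fluorescence loss, or compound toxic to the fish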;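 note: larvae 5 to 7 days old with five fish per well; signal comes from phospholipase A2 cleavage of quenched PED6 carried via bile; overnight exposure to compound and PED6 before scoring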). The conditions noted are these: Zebrafish larvae PED6 lipid processing, fluorescence scoring; screened at 20 µM (by protocol).
The nature of assay [10]: inhibitors of Chlamydomonas gravitaxis, primary screen, whole organism, Chlamydomonas reinhardtii, WT vs cilia-less mutant, absorbance, 96-well (AID 463189).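 Note: 0% = wild type cc124 cells in DMSO and 100% = ciliumless bld1 mutant cells.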 The conditions noted are these: OD600 absorbance, 2 days, at 10 µM, stronger effect = higher value.
A short description of assay [11]: inhibitors of Sendai virus-induced IRF3 signaling, primary screen, TLR/RLR signaling modifier project, cell-based, Sendai virus stimulus, luciferase, 10K MLSCN set (AID 602276;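 active = inhibition at or above 50% at 10 µM; inactive = inhibition below 50%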;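 note: firefly luciferase from ISG56 promoter only with Renilla not read in this screen; 0% = Sendai virus plus DMSO and 100% = medium plus DMSO without virus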). The conditions noted are these: HEK293 RL24 IRF3 luciferase reporter, at 10 µM, stronger effect = higher value.
Assay [12] in a line: inhibitors of poly I:C-induced TLR3 signaling, primary screen, cell-based, poly I:C stimulus, luciferase, 10K MLSCN set (AID 602277;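 active = inhibition of the reporter signal at or above 50%; inactive = inhibition below 50%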). The conditions noted are these: HEK293-TLR3 RL24 IRF3 luciferase reporter, at 10 µM, stronger effect = higher value. A general note: Reporter assays use an easily measured gene product as a stand-in for the process of interest.
The mark [13] stands for this setting: measured here: cell density z-score.
[14] abbreviates: measured here: nuclear c-Myc green intensity z-score.
The mark [15] stands for this setting: measured here: nuclear pErk red intensity z-score, stronger effect = higher value.

“And” between values parts separate entries of the source, which are not always exact repeats. Equal entries are not always repeated. The source made the active and inactive calls.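 Rule for the calls, unless noted: active = inhibition at or above 50% relative to wild type and mutant plate controls; inactive = inhibition below 50%.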

Sequence of Voltage-gated potassium channel subunit beta-2 (Rattus norvegicus) (P62483 whole entry, looked up): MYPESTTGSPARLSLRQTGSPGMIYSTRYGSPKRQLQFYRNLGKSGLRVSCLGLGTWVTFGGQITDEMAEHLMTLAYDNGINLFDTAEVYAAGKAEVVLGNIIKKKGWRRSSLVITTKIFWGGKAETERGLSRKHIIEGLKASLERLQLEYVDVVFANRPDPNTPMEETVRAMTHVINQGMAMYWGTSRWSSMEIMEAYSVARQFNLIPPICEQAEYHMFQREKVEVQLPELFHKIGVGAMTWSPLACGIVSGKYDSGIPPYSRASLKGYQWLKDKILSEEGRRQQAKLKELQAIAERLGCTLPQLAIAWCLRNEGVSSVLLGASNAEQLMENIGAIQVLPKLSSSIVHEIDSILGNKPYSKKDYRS

Take `COC(=O)[C@@H](N)Cc1ccc(O)cc1`: the cell count in assay [1] is 550. The inhibition in assay [1] was -6.9% (inactive); in assay [3], -9.7% (inactive); in assay [5] it was 11.3% (inactive); in assay [10] it was 15.2% (inactive); in assay [11], 15.4% (inactive); in [12], 27.7% (inactive). Moreover, in [2], the inhibition of aggregation is 4.1% (inactive). The nuclei count in assay [2] was 91.1%; in [3], 107%. In addition, the results for the z-score in [4] (setting [13]), in assay [4] (setting [14]) and in assay [4] (setting [15]) were -0.0639, 0.189 and 0.26, respectively. Besides, the fluorescence slope in assay [6] was -0.496 (inactive). In assay [7], the NADPH fluorescence slope was -7.7e-05 (inactive). The slope in assay [8] is 0.00529 (inactive). Also, the molecule was called inactive in assay [9].

Consider `CC(COc1ccccc1)NC(C)C(O)c1ccc(O)cc1` (stereo not given), for which the cell count in assay [1] was 534. Further, the inhibition in [1] was -7.4% (inactive); in assay [3] it was -135% (inactive); in assay [5], -12.3% (inactive); in [10], -3.83% (inactive); in assay [11] it was -5.16% (inactive); in assay [12], -30% (inactive). In addition, the inhibition of aggregation in [2] is -13.1% (inactive). In addition, the values for the nuclei count in assay [2] and in assay [3] were 100% and 121%, respectively. Besides, the z-score in assay [4] (setting [13]) was -1.06; in [4] (setting [14]) it was -0.532; in assay [4] (setting [15]) it was 0.827. Moreover, the fluorescence slope in [6] is -0.54 (inactive). Besides, in assay [7], the NADPH fluorescence slope was 4.6e-06 (inactive). For the same molecule, in [8], the slope was 0.00639 (inactive). Further, the molecule was classed as inactive in assay [9].

Turning to `NC(Cc1ccc(Oc2ccc(O)cc2)cc1)C(=O)O` (stereo not given), in [1], the cell count turned out to be 563. The inhibition was -6.8% (inactive) in assay [1]; -19.7% (inactive) in assay [3]; 3.45% (inactive) in assay [5]; -4.82% (inactive) in [10]; 11.4% (inactive) in [11]; 24.4% (inactive) in assay [12]. Also, the inhibition of aggregation in [2] is -8.1% (inactive). Besides, the nuclei count in assay [2] and in assay [3] was 103% in each case. Moreover, the z-score was -0.271 in assay [4] (setting [13]), -1.56 in assay [4] (setting [14]) and -0.79 in assay [4] (setting [15]). Also, the fluorescence slope in [6] was -0.495 (inactive). Further, the NADPH fluorescence slope in assay [7] is -5.7e-05 (inactive). In addition, in assay [8], the slope was 0.00414 (inactive). For the same molecule, the call in assay [9] was inactive.

`CN1CCN(CC(=O)N2c3ccccc3C(=O)Nc3cccnc32)CC1`: the cell count in [1] worked out at 529. For the same molecule, the inhibition is 5.4% (inactive) in [1]; -81.3% (inactive) in [3]; 25.7% (inactive) in [5]; 1.89% (inactive) and 39.4% (inactive) in [10]; 18.8% (inactive) in [11]; 34.2% (inactive) in assay [12]. In addition, in assay [2], the inhibition of aggregation was -20% (inactive). Moreover, the nuclei count in assay [2] is 110%; in assay [3], 123%. In addition, the z-score in assay [4] (setting [13]) was 2.59; in assay [4] (setting [14]) it was -0.126; in assay [4] (setting [15]), -1.97. The fluorescence slope in assay [6] is -0.476 (inactive). The NADPH fluorescence slope in assay [7] was -3.8e-05 (inactive). For the same molecule, in assay [8], the slope was 0.00501 (inactive). For the same molecule, the molecule was called inactive in assay [9].

Turning to `C[C@H](CCC(=O)O)[C@H]1CC[C@H]2[C@@H]3C(=O)C[C@@H]4CC(=O)CC[C@]4(C)[C@H]3CC(=O)[C@]12C`, in assay [1], the cell count turned out to be 606. Moreover, the inhibition is -9.6% (inactive) in [1]; -37.7% (inactive) in assay [3]; 3.45% (inactive) in assay [5]; 9.63% (inactive) in assay [10]; 14.6% (inactive) in [11]; 33.2% (inactive) in [12]. For the same molecule, the inhibition of aggregation in [2] was 5.8% (inactive). For the same molecule, the nuclei count in assay [2] worked out at 102%; in [3], 138%. Also, the z-score was -0.246 in assay [4] (setting [13]), -0.125 in [4] (setting [14]) and -0.32 in assay [4] (setting [15]). The fluorescence slope in assay [6] is -0.45 (inactive). The NADPH fluorescence slope in assay [7] is 5.4e-06 (inactive). The slope in assay [8] was 0.00499 (inactive). Moreover, the call in assay [9] was inactive.
